# Source: PubChem BioAssay (EPA / NIEHS)
# The source made the active and inactive calls. The calls were made as follows: active = hit-call score of the fitted dose curve at least 0.9, where 1 is the maximum; inactive = score below 0.9.
# Key:
# Conditions in all cases: mRNA level, 48 h; actives raise or lower the signal
# [1] = read-out: ATP-citrate lyase (ACLY), ACLY (gene 47); assay: LTEA_HepaRG_ACLY: Life Technologies and Expression Analysis (LTEA) Assay for ATP-citrate lyase (ACLY) using HepaRG (AID 2283466)
# Summary of the method: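 HepaRG, 48 h exposure, 8-pt half-log dilutions (top 100 uM), 0.5% DMSO. Readout: ACLY mRNA, TaqMan qRT-PCR, housekeeping-normalized (ACTB/GAPDH/POLR2A). Bidirectional curve fit vs DMSO.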
# [2] = read-out: Peroxisomal acyl-coenzyme A oxidase 1 (ACOX1) gene, ACOX1 (gene 51); assay: LTEA_HepaRG_ACOX1: Life Technologies and Expression Analysis (LTEA) Assay for Peroxisomal acyl-coenzyme A oxidase 1 (ACOX1) gene using HepaRG (AID 2283467)
# Summary of the method: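 Measured by qRT-PCR against three housekeeping genes: ACOX1 transcript change in human HepaRG cells after 48 h dosing. Concentrations ran up to 100 uM in half-log steps. Curves were fitted bidirectionally relative to 0.5% DMSO.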
# [3] = read-out: Bcl-2 (BAD) gene, BAD (gene 572); assay: LTEA_HepaRG_BAD: Life Technologies and Expression Analysis (LTEA) Assay for Bcl-2 (BAD) gene using HepaRG (AID 2283469)
# Summary of the method: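 BAD transcript change, measured by qRT-PCR against three housekeeping genes and fitted in both directions relative to 0.5% DMSO, after 48 h chemical treatment of human HepaRG liver cells at concentrations up to 100 uM.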
# [4] = read-out: Bcl-2 (BAX) gene, BAX (gene 581); assay: LTEA_HepaRG_BAX: Life Technologies and Expression Analysis (LTEA) Assay for Bcl-2 (BAX) gene using HepaRG (AID 2283470)
# Summary of the method: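 HepaRG (human liver), 48 h exposure, duplicate wells. 8-pt curve, half-log from 100 uM, 0.5% DMSO. BAX transcript by TaqMan qRT-PCR; ACTB/GAPDH/POLR2A normalization; gain or loss vs DMSO baseline.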
# [5] = read-out: adenosine kinase (ADK) gene, ADK (gene 132); assay: LTEA_HepaRG_ADK: Life Technologies and Expression Analysis (LTEA) Assay for adenosine kinase (ADK) gene using HepaRG (AID 2283471)
# Summary of the method: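 Differentiated HepaRG cells dosed 48 h in serum-free induction medium, 0.5% DMSO vehicle, eight half-log concentrations from 100 uM, in duplicate. ADK mRNA by TaqMan qRT-PCR normalised to ACTB, GAPDH, POLR2A; bidirectional fit versus DMSO.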
# [6] = read-out: Alpha-fetoprotein (AFP) gene, AFP (gene 174); assay: LTEA_HepaRG_AFP: Life Technologies and Expression Analysis (LTEA) Assay for Alpha-fetoprotein (AFP) gene using HepaRG (AID 2283472)
# Summary of the method: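 HepaRG, single lot; 48 h post-plating -> serum-free induction medium; cpd 8-pt, 100 uM top, half-log, 0.5% DMSO, duplicate, 48 h. RNA -> qRT-PCR AFP, norm ACTB/GAPDH/POLR2A. Bidirectional fit vs DMSO.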
# BCL2L11 (gene 10018) = assay: LTEA_HepaRG_BCL2L11: Life Technologies and Expression Analysis (LTEA) Assay for Bcl-2 (BCL2L11) gene using HepaRG (AID 2283473)
# Summary of the method: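 HepaRG, 48 h exposure, 8-pt half-log series from 100 uM in 0.5% DMSO, duplicates; qRT-PCR (Fluidigm TaqMan) for BCL2L11, housekeeping-normalized; bidirectional curve fit relative to DMSO baseline.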
# [7] = read-out: Apolipoprotein A-V (APOA5) gene, APOA5 (gene 116519); assay: LTEA_HepaRG_APOA5: Life Technologies and Expression Analysis (LTEA) Assay for Apolipoprotein A-V (APOA5) gene using HepaRG (AID 2283474)
# Summary of the method: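 HepaRG, 48 h chemical exposure in serum-free induction medium, 8-pt half-log series (top 100 uM), 0.5% DMSO vehicle, duplicates. Readout: APOA5 mRNA by qRT-PCR, housekeeping-normalized; bidirectional fit vs DMSO baseline.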
# [8] = read-out: Apoptosis regulator Bcl-2 (Homo sapiens) (UniProt P10415); assay: LTEA_HepaRG_BCL2: Life Technologies and Expression Analysis (LTEA) Assay for Bcl-2 gene using HepaRG (AID 2283475)
# Summary of the method: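 HepaRG, plated 48 h then switched to serum-free induction medium; dosed 48 h, 8 conc. (max 100 uM, half-log steps), duplicate, 0.5% DMSO. Lysis in RLT, RNA isolated, TaqMan qRT-PCR for BCL2; ACTB/GAPDH/POLR2A normalisation; bidirectional fit vs DMSO.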
# [9] = read-out: Bcl-2 (BID) gene, BID (gene 637); assay: LTEA_HepaRG_BID: Life Technologies and Expression Analysis (LTEA) Assay for Bcl-2 (BID) gene using HepaRG (AID 2283476)
# Summary of the method: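 Transcript levels of BID, measured by qRT-PCR and normalized to three housekeeping genes, were fitted bidirectionally against DMSO controls. Cells were HepaRG, dosed 48 h at up to 100 uM.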
# Caspase-3 (Homo sapiens) = Caspase-3 (Homo sapiens) (UniProt P42574); assay: LTEA_HepaRG_CASP3: Life Technologies and Expression Analysis (LTEA) Assay for cysteine-aspartic acid protease (CASP3) using HepaRG (AID 2283477)
# Sequence of Caspase-3 (Homo sapiens) (P42574 whole entry, looked up): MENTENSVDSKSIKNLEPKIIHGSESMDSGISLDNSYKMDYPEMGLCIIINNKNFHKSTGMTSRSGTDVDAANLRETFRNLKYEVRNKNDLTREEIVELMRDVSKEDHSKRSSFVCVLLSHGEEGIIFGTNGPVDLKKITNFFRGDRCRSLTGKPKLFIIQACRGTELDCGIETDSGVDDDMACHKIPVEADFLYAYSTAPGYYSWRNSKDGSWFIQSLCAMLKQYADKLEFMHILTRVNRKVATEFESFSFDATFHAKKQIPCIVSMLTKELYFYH
# Summary of the method: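 HepaRG, 48 h exposure, 8 conc. (top 100 uM, half-log steps, duplicate), 0.5% DMSO vehicle; qRT-PCR of CASP3 transcript, housekeeping-normalised (ACTB/GAPDH/POLR2A); bidirectional curve fit vs DMSO baseline.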
# [10] = read-out: Cytochrome P450 (CYP24A1), CYP24A1 (gene 1591); assay: LTEA_HepaRG_CYP24A1: Life Technologies and Expression Analysis (LTEA) Assay for Cytochrome P450 (CYP24A1) using HepaRG (AID 2283478)
# Summary of the method: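 qRT-PCR read-out: CYP24A1 transcript levels normalized to three housekeeping genes, bidirectional curve fits against 0.5% DMSO baseline. Human HepaRG cells treated 48 h with chemicals at eight concentrations from 100 uM in half-log steps.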
# [11] = read-out: Cytochrome P450 (CYP1A2), CYP1A2 (gene 1544); assay: LTEA_HepaRG_CYP1A2: Life Technologies and Expression Analysis (LTEA) Assay for Cytochrome P450 (CYP1A2) using HepaRG (AID 2283479)
# Summary of the method: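 HepaRG, 48 h exposure, top 100 uM, half-log 8-pt, 0.5% DMSO vehicle, duplicates. Readout: TaqMan qRT-PCR of CYP1A2 mRNA, housekeeping-normalized (ACTB/GAPDH/POLR2A). Gain/loss fit relative to DMSO baseline.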
# [12] = read-out: cysteine-aspartic acid protease (CASP8), CASP8 (gene 841); assay: LTEA_HepaRG_CASP8: Life Technologies and Expression Analysis (LTEA) Assay for cysteine-aspartic acid protease (CASP8) using HepaRG (AID 2283480)
# Summary of the method: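 HepaRG, 48 h exposure, duplicate wells; 8 conc, half-log from 100 uM, 0.5% DMSO. Serum-free induction medium. CASP8 mRNA by TaqMan qRT-PCR, norm. ACTB/GAPDH/POLR2A; gain/loss fitted vs DMSO.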
# [13] = read-out: Cytochrome P450 (CYP2B6), CYP2B6 (gene 1555); assay: LTEA_HepaRG_CYP2B6: Life Technologies and Expression Analysis (LTEA) Assay for Cytochrome P450 (CYP2B6) using HepaRG (AID 2283481)
# Summary of the method: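 Read-out is CYP2B6 mRNA by TaqMan qRT-PCR, normalized to three housekeeping genes and fitted bidirectionally against 0.5% DMSO baseline. Human HepaRG cells received test chemicals for 48 h, top concentration 100 uM, half-log dilutions.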
# [14] = read-out: Cytochrome P450 2C19 (Homo sapiens) (UniProt P33261); assay: LTEA_HepaRG_CYP2C19: Life Technologies and Expression Analysis (LTEA) Assay for CYP2C19 using HepaRG (AID 2283482)
# Summary of the method: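 HepaRG, 48 h chemical exposure, 8-pt half-log series from 100 uM in 0.5% DMSO, duplicates. Readout: CYP2C19 mRNA by TaqMan qRT-PCR, housekeeping-normalized. Bidirectional fit vs DMSO baseline; phenobarbital 1mM as induction control.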
# CYP2C8 (gene 1558) = assay: LTEA_HepaRG_CYP2C8: Life Technologies and Expression Analysis (LTEA) Assay for CYP2C8 using HepaRG (AID 2283483)
# Summary of the method: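 CYP2C8 mRNA induction or loss, by qRT-PCR normalized to ACTB/GAPDH/POLR2A, is read in HepaRG cells after 48 h treatment. Concentrations run from 100 uM down in half-log dilutions, with 0.5% DMSO as vehicle and baseline.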
# CYP2C9 (gene 1559) = assay: LTEA_HepaRG_CYP2C9: Life Technologies and Expression Analysis (LTEA) Assay for CYP2C9 using HepaRG (AID 2283484)
# Summary of the method: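 Cells plated 48 h, switched to serum-free induction medium, then treated in duplicate for 48 h at eight concentrations (max 100 uM, 0.5% DMSO). RNA then analysed by qRT-PCR for CYP2C9; curves fitted in both directions relative to DMSO.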
# CYP2E1 (gene 1571) = assay: LTEA_HepaRG_CYP2E1: Life Technologies and Expression Analysis (LTEA) Assay for CYP2E1 using HepaRG (AID 2283485)
# Summary of the method: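 Human liver line HepaRG, plated 48 h, then serum-free induction medium + chemical x 48 h; 8-pt CRC from 100 uM, half-log, 0.5% DMSO, n=2. Readout: CYP2E1 mRNA qRT-PCR vs ACTB/GAPDH/POLR2A; bidirectional fit vs DMSO.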
# [15] = read-out: Alkaline Phosphatase, Placental (ALPP) gene, ALPP (gene 250); assay: LTEA_HepaRG_ALPP: Life Technologies and Expression Analysis (LTEA) Assay for Alkaline Phosphatase, Placental (ALPP) gene using HepaRG (AID 2283468)
# Summary of the method: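 qRT-PCR readout of ALPP mRNA (Fluidigm TaqMan), normalized to ACTB/GAPDH/POLR2A, after 48 h chemical exposure of HepaRG cells; 8-point half-log series, top 100 uM, 0.5% DMSO vehicle. Bidirectional curve fit versus DMSO baseline.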
# Sequence of Apoptosis regulator Bcl-2 (Homo sapiens) (P10415 whole entry, looked up): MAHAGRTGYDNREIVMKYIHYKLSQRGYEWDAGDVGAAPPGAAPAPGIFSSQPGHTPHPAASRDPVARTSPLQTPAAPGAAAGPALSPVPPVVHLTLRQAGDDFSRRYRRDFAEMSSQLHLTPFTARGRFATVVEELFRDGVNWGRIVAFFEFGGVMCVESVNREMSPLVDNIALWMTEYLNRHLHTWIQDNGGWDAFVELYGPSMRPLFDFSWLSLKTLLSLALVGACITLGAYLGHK
# Sequence of Cytochrome P450 2C19 (Homo sapiens) (P33261 whole entry, looked up): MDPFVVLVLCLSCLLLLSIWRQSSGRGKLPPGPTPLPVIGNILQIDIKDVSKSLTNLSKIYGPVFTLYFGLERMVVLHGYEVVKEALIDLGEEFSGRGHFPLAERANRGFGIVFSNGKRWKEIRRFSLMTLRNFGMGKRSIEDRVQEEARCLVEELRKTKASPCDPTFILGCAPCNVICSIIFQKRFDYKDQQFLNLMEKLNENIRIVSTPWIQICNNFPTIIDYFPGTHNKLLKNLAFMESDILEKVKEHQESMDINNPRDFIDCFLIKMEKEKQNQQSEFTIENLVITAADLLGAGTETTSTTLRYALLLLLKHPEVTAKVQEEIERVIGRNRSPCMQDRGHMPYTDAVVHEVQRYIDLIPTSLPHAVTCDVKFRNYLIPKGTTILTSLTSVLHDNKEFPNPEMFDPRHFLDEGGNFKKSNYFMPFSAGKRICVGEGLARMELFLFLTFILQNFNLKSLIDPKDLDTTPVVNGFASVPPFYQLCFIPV
smiles,measurement,setting,value
O=C(O)c1ccccc1-n1cc(C(=O)O)c(=O)c2cc(Nc3c(F)cc(F)cc3Cl)c(Cl)cc21,outcome,[1],inactive
same,outcome,[2],inactive
same,outcome,[3],inactive
same,outcome,[4],inactive
same,outcome,[5],inactive
same,outcome,[6],inactive
same,outcome,BCL2L11 (gene 10018),inactive
same,outcome,[7],inactive
same,outcome,[8],inactive
same,AC50,[9],10 nM (active)
same,outcome,Caspase-3 (Homo sapiens),inactive
same,outcome,[10],inactive
same,outcome,[11],inactive
same,outcome,[12],inactive
same,AC50,[13],11.2 µM (active)
same,AC50,[14],5.7 µM (active)
same,AC50,CYP2C8 (gene 1558),7.91 µM (active)
same,outcome,CYP2C9 (gene 1559),inactive
same,AC50,CYP2E1 (gene 1571),25.5 µM (active)
CC[C@@H]1C[C@H](N(Cc2cc(C(F)(F)F)cc(C(F)(F)F)c2)C(C)=O)c2cc(C(F)(F)F)ccc2N1C(=O)OC(C)C,outcome,[1],inactive
same,outcome,[2],inactive
same,outcome,[15],inactive
same,outcome,[3],inactive
same,outcome,[4],inactive
same,outcome,[5],inactive
same,outcome,[6],inactive
same,outcome,BCL2L11 (gene 10018),inactive
same,outcome,[7],inactive
same,outcome,[8],inactive
same,outcome,[9],inactive
same,outcome,Caspase-3 (Homo sapiens),inactive
same,outcome,[10],inactive
same,AC50,[11],21.3 µM (active)
same,outcome,[12],inactive
same,AC50,[13],0.735 µM (active)
same,AC50,[14],0.507 µM (active)
same,AC50,CYP2C8 (gene 1558),0.814 µM (active)
same,outcome,CYP2C9 (gene 1559),inactive
same,AC50,CYP2E1 (gene 1571),3.17 µM (active)
Cc1ncc(CO)c(CO)c1O,outcome,[2],inactive
same,outcome,[15],inactive
same,outcome,[3],inactive
same,outcome,[4],inactive
same,outcome,[5],inactive
same,outcome,[6],inactive
same,outcome,BCL2L11 (gene 10018),inactive
same,outcome,[7],inactive
same,outcome,[8],inactive
same,outcome,[9],inactive
same,outcome,Caspase-3 (Homo sapiens),inactive
same,outcome,[10],inactive
same,outcome,[11],inactive
same,outcome,[12],inactive
same,outcome,[13],inactive
same,outcome,[14],inactive
same,outcome,CYP2C8 (gene 1558),inactive
same,outcome,CYP2C9 (gene 1559),inactive
same,outcome,CYP2E1 (gene 1571),inactive
